# D1 mod: allosteric modulators of human D1 dopamine receptor. P21728. HEK293 D1, CRE-luciferase, dopamine EC30 potentiation; actives deviate in either direction. B-score at 10 µM. 58,000 compounds, 5.9% hits. AID 641;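 active means luminescence count or its row- and column-corrected plate score outside the 99.7% band of the plate's sample wells, on either side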
# Target sequence (P21728 whole entry, looked up): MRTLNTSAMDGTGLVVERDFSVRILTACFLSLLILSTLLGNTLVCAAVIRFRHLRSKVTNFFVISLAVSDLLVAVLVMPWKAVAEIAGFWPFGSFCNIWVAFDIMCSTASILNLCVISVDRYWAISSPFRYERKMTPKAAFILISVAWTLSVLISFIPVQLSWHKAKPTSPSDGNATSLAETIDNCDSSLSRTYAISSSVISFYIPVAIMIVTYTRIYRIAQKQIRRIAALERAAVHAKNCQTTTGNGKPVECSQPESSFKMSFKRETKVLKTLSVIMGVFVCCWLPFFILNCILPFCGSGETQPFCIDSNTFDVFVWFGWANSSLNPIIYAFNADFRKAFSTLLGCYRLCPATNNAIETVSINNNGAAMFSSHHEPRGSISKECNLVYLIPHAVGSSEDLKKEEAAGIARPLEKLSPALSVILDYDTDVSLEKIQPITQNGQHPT
# DAT uptake mod: human DAT dopamine uptake with cocaine, either direction. B-score at 10 µM. Q01959. 110,000 compounds, 1.3% hits. LLC-PK1 hDAT cells, [14C]-dopamine uptake with cocaine IC80; actives deviate in either direction;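 active means Z score or B-score, a plate-position-corrected score, falls beyond the plate's 99.7% confidence bounds, in either direction; inactive means both scores lie inside the 99.7% bounds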
# PostGolgi yeast: growth inhibition of a yeast mutant, post-Golgi transport screen; post-Golgi transport phenotypic cell assay; inhibition, % at 10 µM; 98,000 compounds, 0.9% hits; AID 739;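 further: yeast cells grown in 1536-well plates; yeast grown about 18 h at 30C before absorbance read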
# Cav32 inh: blocks human Cav3.2 T-type calcium channel. O95180. Cav3.2-expressing cells, Fluo-4 calcium fluorescence FDSS; active compounds read low. B-score at 10 µM. 100,000 compounds, 4% hits;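 active means single-dose well whose peak fluorescence ratio is a statistical outlier from its plate by either plate-standardised score or position-corrected B-score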
# PLAP act: human PLAP activation | P05187 | purified PLAP enzyme, luminescent substrate read-out; active compounds read high | activation fold at 20 µM | 96,000 compounds, 1.2% hits | AID 696; in the data active means activation fold above about 2
# PostGolgi ctrl: yeast control strain growth, post-Golgi counter-screen. 98,000 compounds, 5% hits. efflux-deficient yeast background strain, growth absorbance A615, 16 h. AID 738. inhibition, % at 10 µM
# Numbers stand for hits; 0 = inactive; - = no result shown. An excerpt weighted towards active compounds, which were near 12% of everything screened. Unless noted, no stated cut-off is given here; in the data, active means inhibition above about 30%; inactive means the rest.
SMILES,D1 mod,DAT uptake mod,PostGolgi yeast,Cav32 inh,PLAP act,PostGolgi ctrl
Cc1ccsc1C(C(=O)NC1CCCCC1)N(C(=O)c1csnn1)C1CC1 (stereo not drawn),0,0,0,0,0,0
N#Cc1nc(-c2ccccc2)oc1NCc1ccco1,-,0,0,0,0,0
COc1ccccc1OCc1ccc(C(=O)n2nc(C)c(Cl)c2C)o1,0,0,0,0,0,33
Cc1c(Cc2ccc3c(c2)OCO3)sc(NC(=O)C(C)(C)C)c1C#N,-,0,0,0,0,0
O=C(CSc1nnc(Cc2cccs2)n1-c1ccccc1)NCc1ccc2c(c1)OCO2,-,0,0,-4.7,0,0
C=CCn1c(SCC(=O)Nc2ccc3c(c2)OCO3)nnc1-c1cc(Br)ccc1O,0,0,0,-6.6,0,0
Cc1nn(CCC#N)c(NC(=O)c2ccc(Cl)cc2Cl)c1P(=O)(Nc1ccc([N+](=O)[O-])cc1)N1CCOCC1 (stereo not drawn),-,-6.49,0,0,0,0
Nc1nc2ccc(C(=O)Nc3ccccc3)cc2s1,0,0,0,0,0,0
N#C[C@H]1C2OC2c2ccccc2N1C(=O)c1ccccc1 (stereo partly drawn),-,0,-,0,-,-
O=C(CSc1nnc(C2CC2)n1Cc1ccccc1)N1CCN(S(=O)(=O)c2ccccc2)CC1,0,-7.4,0,-,0,0
CCCSc1nnc(NC(=O)c2sc3nc(-c4cccs4)ccc3c2N)s1,0,0,0,-9.9,0,0
O=c1[nH]nc(Cc2ccc(Cl)cc2Cl)c2ccccc12,-,0,0,0,0,47
COCCCNc1ccnc2c(Cl)cccc12,0,0,31,0,0,0
Cc1cccc(-c2nc(CS(=O)CC(=O)NCCCSC3CCCCC3)c(C)o2)c1 (stereo not drawn),0,0,0,-7.1,0,0
CCC(CO)Nc1ncnc2c1cnn2-c1ccc(Cl)cc1 (stereo not drawn),-5.7,0,0,0,0,0
COc1ccc(/C(O)=C2/C(=O)C(=O)N(CCCN(C)C)C2c2ccc(C)o2)cc1Cl (stereo not drawn),0,0,0,0,0,0
CCOC(=O)C1Cn2c(nc3c(c2=O)C2(CCCC2)Cc2ccccc2-3)S1 (stereo not drawn),0,0,0,-5.4,0,38
CS(=O)(=O)N(CC(=O)N1CCN(c2ccccc2)CC1)c1cc(C(F)(F)F)ccc1Cl,0,0,0,-4.3,0,0
CC(C)OCCCNC(=O)c1cc2c(=O)n(C)c3ccccc3c2n1C,0,0,0,0,0,32
Nc1nnc(C(c2ccccc2)c2ccccc2)s1,-,0,0,0,0,0
C=C1C(=O)[C@@]23[C@H](O)C[C@@H]4C(C)(C)CC[C@H](O)[C@]4(C)[C@@H]2C[C@H](O)[C@@H]1[C@H]3O,-,-4.8,-,0,-,-
CCOC(=O)N1CCN(C(=O)Cn2ncc3c2-c2ccccc2OC3)CC1,0,0,0,0,0,0
Cc1sc2ncnc(NCC(c3ccco3)N3CCCC3)c2c1C (stereo not drawn),-,0,0,0,0,0
Cc1c(C(=O)NCCCN2CCCC2=O)oc2ccc(S(=O)(=O)N3CCOCC3)cc12,0,0,0,0,0,0
CCOC(=O)/C(C#N)=C1/SC(CC)C(=O)N1c1ccc(C)cc1 (stereo not drawn),0,-2.8,0,0,0,0
SMILES,D1 mod,DAT uptake mod,PostGolgi yeast,Cav32 inh,PLAP act,PostGolgi ctrl
O=C(CN1C(=O)C2CC=CCC2C1=O)Nc1ccc(S(=O)(=O)NC2=NCCCCC2)cc1 (stereo not drawn),0,-8.1,0,0,0,0
Cc1cc(C)n(CC(O)CN2c3ccccc3Sc3ccccc32)n1 (stereo not drawn),0,0,0,-6.3,0,43
COc1ccc(NC(=O)N(CCO)Cc2cc3c(C)cc(C)cc3[nH]c2=O)cc1,0,2.9,0,0,0,0
CCNC(=O)OCC(CC)NC(=O)OCC(C)C (stereo not drawn),-,0,0,0,0,0
CC(=O)c1c(C)[nH]c(C(=O)Nc2ccc3c(c2)OCCO3)c1C,-2.75,0,0,0,0,0
O=C(O)c1ccc2cccc(Cl)c2c1O,-,0,0,-,0,0
O=C(NCc1ccc(Cl)cc1)c1ccccc1Oc1ccccc1,-,0,0,0,0,33
Cc1cc(C)nc(SCc2nnc(SCC(=O)Nc3cc(C(F)(F)F)ccc3Cl)o2)n1,0,0,0,0,0,0
O=S(=O)(c1ccccc1)N1N=C(c2cccs2)CC1c1ccc(Br)cc1 (stereo not drawn),-,0,0,0,0,0
COc1ccc(C2c3c(oc4c(C)cc(C)cc4c3=O)C(=O)N2Cc2cccnc2)cc1OC (stereo not drawn),0,-,-,-,0,-
OCc1nc2ccccc2n1CC(O)Cn1ccc2ccccc21 (stereo not drawn),0,0,0,0,0,0
Clc1ccc(-c2noc(CSc3nnc(Cc4cccs4)n3-c3ccccc3)n2)cc1,-,0,0,-5.7,0,0
CSC(=O)CC(=O)NC(=O)c1ccccc1,0,0,0,0,0,0
CC(=O)NC1=C(C#N)C(c2ccccc2)c2c(ccc3ccccc23)O1 (stereo not drawn),-,0,0,0,0,0
CCSc1cc(C2C(C(=O)OC)=C(C)NC3=C2C(=O)CCC3)c(C)o1 (stereo not drawn),0,0,0,0,0,0
COc1ccc(-c2nnn(CCC(=O)O)n2)cc1,-,0,0,0,0,0
COc1ccc(S(=O)(=O)NNC(=O)c2cc3cc4ccccc4nc3s2)cc1,-,0,0,0,2,0
N#Cc1c(NC(=O)CSc2nc3c(c(C(F)(F)F)n2)CCc2ccccc2-3)sc2c1CCCC2,-,0,0,0,0,0
CCC(c1nnnn1C(C)(C)C)N1CCN(c2cc(Cl)ccc2C)CC1 (stereo not drawn),0,0,0,-3.78,0,0
O=C(NNC(=O)c1ccc(SCC2CCCO2)c([N+](=O)[O-])c1)c1ccc(Cl)c([N+](=O)[O-])c1 (stereo not drawn),-,0,0,0,2.4,0
O=C(c1ccco1)N(CCC(c1ccccc1)c1ccco1)Cc1ccc(F)cc1 (stereo not drawn),-,0,0,-3.9,0,40
CCOC(=O)N1CCC(NC(=O)c2csc3c2CCCC3)CC1,-,0,0,0,0,0
CC1=C(C(=O)OCCOC(C)C)C(c2cc3c(cc2Br)OCO3)CC(=O)N1 (stereo not drawn),-,0,0,0,0,32
Cc1nn(Cc2ccc(Cl)cc2)c(C)c1NC(=O)CSc1nc2c(c(C(F)(F)F)n1)CCc1ccccc1-2,-,0,0,-3.9,0,0
COc1ccc(-c2csc(NCCc3nc4cc(C(=O)NCCCO)ccc4n3Cc3ccc(C)cc3)n2)cc1,-,0,-,0,-,-
SMILES,D1 mod,DAT uptake mod,PostGolgi yeast,Cav32 inh,PLAP act,PostGolgi ctrl
CCc1cccc(NC(=O)CS(=O)Cc2nc(-c3ccc(C)cc3)oc2C)c1 (stereo not drawn),0,0,0,-6.7,0,34
N#C/C(=C\c1cn[nH]c1-c1ccc(Cl)cc1)C(=O)NCc1ccccc1,-,-,0,-,2.1,0
Cc1ccc(C)c(N2CCN(Cc3nnnn3C3CCCCC3)CC2)c1,0,0,0,-,0,38
Cc1cc(NCCCn2ccnc2)n2ncc(-c3ccccc3)c2n1,-6.44,0,0,-,2.3,38.1
C=CCc1c(C)nc(C)nc1N/N=C/c1ccccc1O,-,0,0,0,2.5,0
CCCn1nc(NC(=O)c2cccs2)c2cc3cc(OC)ccc3nc21,0,0,0,0,0,0
Cc1ccc(-c2nnc3c4ccccc4c(C)nn23)cc1S(=O)(=O)N1CCN(C)CC1,9.9,-,-,-,-,-
Cc1cc(NC(=O)c2ccccc2)sc1C,-2.9,0,0,0,0,0
